Compounds without any hit were thinned out: in the full panel of roughly 83,000, 20% have a hit.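 Single-concentration screen, 48 h exposure, 96-well plates. Endpoint: percent growth. Below 10 = active.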 Calls of active or inactive are those of the source.

This assay concerns HL-60(TB) leukemia. Briefly: NCI-60 one-dose screen, 48 h (100 = growth as untreated, 0 = no growth, -100 = all killed). Particulars: 10 µM unless noted.
With `O=c1oc2ccc(F)cc2c(=O)n1-c1ccc(Br)cc1F`, the growth was -45.3% (active).

`COC(=O)c1cc(-c2cc(OC)c(OC)c(OC)c2)[nH]c1N/N=C/c1c(Cl)cccc1Cl`: the growth was 134% (inactive).

Consider `CNC(=O)c1cc(Oc2ccc3nc(NC(=O)Nc4ccc(F)cc4F)sc3c2)ccn1`, for which the growth was 98.3% (inactive).

As to `C/C(=N\NC(=S)N1CCCC1)c1ccccn1`, the growth is -13.4% (active).

For `CN1Cn2c(ccc2C(F)(F)F)C(=O)CS1(=O)=O`, the growth was 108% (inactive).

For the compound `Cc1cc2cn3c4ccc(O)cc4nc(N)c3c2cc1C`, the growth is -32.5% (active).

For the compound `COc1cc(-c2nc3ccccc3s2)ccc1OCc1nc2n(n1)S(=O)(=O)c1ccccc1N2c1ccccc1`, the growth was 16.2% (inactive).

Consider `COc1ccc(-c2nc(SCCC(C)C)nc(N/N=C\c3cccc([N+](=O)[O-])c3)c2C#N)cc1`, for which the growth was 97% (inactive).

As to `CC1CCCN(CCCCCOc2ccc3oc4ccc(Cl)cc4c(=O)c3c2)C1` (stereo unspecified), the growth is 48.6% (inactive).

As to `O=C1/C(=C/N2N=C(c3ccc4ccccc4c3)CC2c2ccccc2O)SC(=S)N1c1cccnc1` (stereo unspecified), the growth is -15.3% (active).

As for `Cc1nc2ccccc2c(C(=O)O)c1O`, the growth was 186% (inactive).

With `CC1(O)CCC2CC3OC3(C)CCC3OC3(C)C(O)CC1C2(C)C` (stereo unspecified), the growth is 137% (inactive).

Consider `Cc1nc2sc(C(=O)Nc3ccccc3)c(N)c2cc1C(O)c1ccccc1` (stereo unspecified), for which the growth was -54% (active).

Turning to `O=C(O)C1CN(c2cccc(Cl)c2)N(c2cccc(Cl)c2)C1=O` (stereo unspecified), the growth is 95.3% (inactive).

Consider `C=C(CNCCc1ccc(O)cc1)[C@@H]1CC[C@]2(CO)CC[C@]3(C)[C@H](CC[C@@H]4[C@@]5(C)CCC(N)C(C)(C)[C@@H]5CC[C@]43C)[C@@H]12` (stereo partly specified), for which the growth was -47% (active).

As to `COc1ccc(-c2cn[nH]c2-c2cc(OC)c3c(c2)OCCO3)cc1`, the growth was -33.2% (active).

For `CCC(C)[C@@H]1NC(=O)[C@@H]2CCCN2C(=O)[C@H](Cc2ccccc2)NC(=O)[C@@H]2CCCN2C(=O)[C@H](Cc2ccccc2)NC(=O)[C@@H]2CCCN2C(=O)[C@H](Cc2ccccc2)NC1=O` (stereo partly specified), the growth was 95.6% (inactive).

As for `COc1cc(NC(=O)COc2cc(C)nc3ccc(OC)cc23)cc(OC)c1`, the growth is 80.3% (inactive).

With `COc1ccc(NC(=O)/C=C/c2ccc(Cl)c(Cl)c2)cn1`, the growth was 61.5% (inactive).

On to `CCCCC(CC)COC(C)=O` (stereo unspecified), for which the growth was 100% (inactive).

On to `COc1ccc(/C=C/C(=O)c2cc3c(N)c(C(=O)Nc4ccccc4Cl)sc3nc2C)cc1`, for which the growth was 4.2% (active).

Turning to `COc1cc2oc3cc(=O)cc4oc(-c5ccccc5)cc(c2c2c1CCC(c1ccccc1)O2)c43` (stereo unspecified), the growth was 138% (inactive).

`COc1cc2oc(-c3ccc(NC(=O)c4ccccc4)cc3)cc(=O)c2c(OC)c1OC`: the growth was 100% (inactive).

Turning to `CCCCCCCCCCCCCCCCN(C(C)c1ccccc1)S(=O)(=O)c1ccc(OC)c(N)c1` (stereo unspecified), the growth was 98.2% (inactive).

As for `O=C(Nc1ccccc1)Nc1ncnc2c1ncn2-c1ccc(Cl)cc1`, the growth is 95.3% (inactive).

On to `CNC(=O)OC1C(O[C@H]2C[C@H]3[C@@H]4CC=C5C[C@@H](O)CC[C@]5(C)[C@H]4CC[C@]3(C)[C@H]2[C@H](C)C(=O)CCC(C)C)OCC(O)C1OC1OCC(O)C(O)C1OC(=O)c1ccc(OC)cc1` (stereo partly specified), for which the growth was -12.1% (active).
